# From ChEMBL document CHEMBL1961873, “Compounds: GSK PKIS; Assays: Nanosyn kinase panel” (2012)
# Columns and labels:
# [1] = target: T1, Inhibitor of nuclear factor kappa-B kinase subunit epsilon (Homo sapiens) (UniProt Q14164); conditions: at 1 µM;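 note: reported values are averaged percent inhibition figures against human IKKε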
# T1 sequence (whole entry): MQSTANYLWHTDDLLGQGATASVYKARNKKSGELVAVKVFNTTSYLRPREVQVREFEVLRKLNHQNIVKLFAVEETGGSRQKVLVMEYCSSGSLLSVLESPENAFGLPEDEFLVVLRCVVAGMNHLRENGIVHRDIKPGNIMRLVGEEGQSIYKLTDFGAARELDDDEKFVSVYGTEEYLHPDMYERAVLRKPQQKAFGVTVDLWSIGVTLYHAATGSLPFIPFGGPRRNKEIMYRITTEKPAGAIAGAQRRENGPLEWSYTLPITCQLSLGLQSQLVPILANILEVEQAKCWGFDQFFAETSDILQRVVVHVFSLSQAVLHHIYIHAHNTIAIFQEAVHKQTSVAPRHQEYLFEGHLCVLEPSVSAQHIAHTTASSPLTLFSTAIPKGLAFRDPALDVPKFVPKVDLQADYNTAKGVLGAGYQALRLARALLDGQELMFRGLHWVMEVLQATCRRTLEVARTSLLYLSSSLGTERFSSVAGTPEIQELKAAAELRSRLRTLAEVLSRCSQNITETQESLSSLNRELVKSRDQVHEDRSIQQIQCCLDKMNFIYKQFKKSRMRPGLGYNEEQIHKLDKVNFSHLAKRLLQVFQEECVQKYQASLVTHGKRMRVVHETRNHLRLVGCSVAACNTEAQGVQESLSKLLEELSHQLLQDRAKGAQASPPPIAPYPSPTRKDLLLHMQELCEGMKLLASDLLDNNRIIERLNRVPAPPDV
# [2] = target: T2, Serine/threonine-protein kinase Nek1 (Homo sapiens) (UniProt Q96PY6); conditions: at 0.1 µM
# T2 sequence (whole entry): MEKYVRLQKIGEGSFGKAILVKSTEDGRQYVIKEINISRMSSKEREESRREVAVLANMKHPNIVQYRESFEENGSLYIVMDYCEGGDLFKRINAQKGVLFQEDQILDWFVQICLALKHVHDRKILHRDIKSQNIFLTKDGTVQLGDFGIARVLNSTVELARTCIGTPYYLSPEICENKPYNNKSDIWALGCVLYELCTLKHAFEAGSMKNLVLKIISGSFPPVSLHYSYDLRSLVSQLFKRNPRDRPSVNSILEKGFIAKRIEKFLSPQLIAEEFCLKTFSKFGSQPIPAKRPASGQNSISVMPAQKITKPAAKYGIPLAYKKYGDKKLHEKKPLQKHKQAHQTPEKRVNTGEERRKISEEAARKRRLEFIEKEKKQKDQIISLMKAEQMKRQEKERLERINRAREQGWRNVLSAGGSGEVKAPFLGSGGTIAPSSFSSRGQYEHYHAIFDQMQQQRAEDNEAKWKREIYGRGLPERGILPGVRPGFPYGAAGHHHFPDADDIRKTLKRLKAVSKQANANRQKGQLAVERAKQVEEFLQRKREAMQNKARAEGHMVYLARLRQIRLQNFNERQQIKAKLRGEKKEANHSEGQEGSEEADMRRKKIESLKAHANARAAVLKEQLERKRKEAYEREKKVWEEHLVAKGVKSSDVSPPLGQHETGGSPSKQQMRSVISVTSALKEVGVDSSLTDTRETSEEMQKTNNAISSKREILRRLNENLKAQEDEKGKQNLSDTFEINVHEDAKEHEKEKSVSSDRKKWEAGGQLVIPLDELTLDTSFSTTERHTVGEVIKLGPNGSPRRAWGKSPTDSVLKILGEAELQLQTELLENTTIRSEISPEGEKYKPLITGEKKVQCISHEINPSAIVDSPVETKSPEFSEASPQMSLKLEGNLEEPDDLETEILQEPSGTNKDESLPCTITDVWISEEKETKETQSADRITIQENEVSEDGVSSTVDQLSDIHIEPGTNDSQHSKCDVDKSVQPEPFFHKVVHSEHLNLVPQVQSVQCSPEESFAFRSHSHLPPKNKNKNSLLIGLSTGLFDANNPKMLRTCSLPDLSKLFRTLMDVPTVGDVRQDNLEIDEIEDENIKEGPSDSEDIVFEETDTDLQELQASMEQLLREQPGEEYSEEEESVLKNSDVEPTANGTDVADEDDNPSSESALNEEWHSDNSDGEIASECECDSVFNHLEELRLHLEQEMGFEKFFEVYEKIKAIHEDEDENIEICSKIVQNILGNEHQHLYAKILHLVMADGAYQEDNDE
# [3] = target: T2, Serine/threonine-protein kinase Nek1 (Homo sapiens); conditions: at 1 µM
# [4] = target: T3, Serine/threonine-protein kinase Nek2 (Homo sapiens) (UniProt P51955); conditions: at 0.1 µM
# T3 sequence (whole entry): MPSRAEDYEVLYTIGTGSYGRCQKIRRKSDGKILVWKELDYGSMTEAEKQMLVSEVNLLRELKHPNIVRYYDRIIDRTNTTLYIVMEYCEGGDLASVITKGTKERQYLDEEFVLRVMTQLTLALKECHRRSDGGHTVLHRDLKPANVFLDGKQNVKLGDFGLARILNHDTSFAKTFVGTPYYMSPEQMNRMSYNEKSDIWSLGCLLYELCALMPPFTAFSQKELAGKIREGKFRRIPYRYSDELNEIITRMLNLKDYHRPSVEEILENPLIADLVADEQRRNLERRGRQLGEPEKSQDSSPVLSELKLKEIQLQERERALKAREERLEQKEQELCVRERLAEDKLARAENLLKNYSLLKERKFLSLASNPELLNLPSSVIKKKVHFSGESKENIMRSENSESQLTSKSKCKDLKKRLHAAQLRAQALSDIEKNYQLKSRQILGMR
# [5] = target: T3, Serine/threonine-protein kinase Nek2 (Homo sapiens); conditions: at 1 µM
# [6] = target: Serine/threonine-protein kinase Nek6 (Homo sapiens) (UniProt Q9HC98); conditions: at 0.1 µM
# Sequence of Serine/threonine-protein kinase Nek6 (Homo sapiens) (Q9HC98 whole entry): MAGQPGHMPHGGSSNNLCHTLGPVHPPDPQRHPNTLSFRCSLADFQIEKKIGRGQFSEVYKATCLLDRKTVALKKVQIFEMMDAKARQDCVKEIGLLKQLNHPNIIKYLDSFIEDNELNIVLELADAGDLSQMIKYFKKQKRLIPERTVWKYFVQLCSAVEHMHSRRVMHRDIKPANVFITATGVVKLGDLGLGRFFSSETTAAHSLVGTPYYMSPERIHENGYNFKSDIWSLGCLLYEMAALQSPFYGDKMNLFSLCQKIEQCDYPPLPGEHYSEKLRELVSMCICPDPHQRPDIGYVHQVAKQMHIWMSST
# [7] = target: Serine/threonine-protein kinase Nek6 (Homo sapiens) (UniProt Q9HC98); conditions: at 1 µM
# [8] = target: Serine/threonine-protein kinase Nek7 (Homo sapiens) (UniProt Q8TDX7); conditions: at 0.1 µM
# Sequence of Serine/threonine-protein kinase Nek7 (Homo sapiens) (Q8TDX7 whole entry, looked up): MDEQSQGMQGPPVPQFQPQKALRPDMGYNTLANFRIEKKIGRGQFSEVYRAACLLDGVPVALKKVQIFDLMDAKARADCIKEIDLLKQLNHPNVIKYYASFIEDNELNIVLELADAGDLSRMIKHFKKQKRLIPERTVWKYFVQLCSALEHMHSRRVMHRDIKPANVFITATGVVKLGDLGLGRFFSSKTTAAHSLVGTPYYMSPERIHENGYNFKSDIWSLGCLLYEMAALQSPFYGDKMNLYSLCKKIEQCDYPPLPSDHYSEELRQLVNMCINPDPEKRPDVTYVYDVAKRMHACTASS
# [9] = target: Serine/threonine-protein kinase Nek7 (Homo sapiens) (UniProt Q8TDX7); conditions: at 1 µM
# [10] = target: T4, Serine/threonine-protein kinase Nek9 (Homo sapiens) (UniProt Q8TD19); conditions: at 0.1 µM
# T4 sequence (whole entry): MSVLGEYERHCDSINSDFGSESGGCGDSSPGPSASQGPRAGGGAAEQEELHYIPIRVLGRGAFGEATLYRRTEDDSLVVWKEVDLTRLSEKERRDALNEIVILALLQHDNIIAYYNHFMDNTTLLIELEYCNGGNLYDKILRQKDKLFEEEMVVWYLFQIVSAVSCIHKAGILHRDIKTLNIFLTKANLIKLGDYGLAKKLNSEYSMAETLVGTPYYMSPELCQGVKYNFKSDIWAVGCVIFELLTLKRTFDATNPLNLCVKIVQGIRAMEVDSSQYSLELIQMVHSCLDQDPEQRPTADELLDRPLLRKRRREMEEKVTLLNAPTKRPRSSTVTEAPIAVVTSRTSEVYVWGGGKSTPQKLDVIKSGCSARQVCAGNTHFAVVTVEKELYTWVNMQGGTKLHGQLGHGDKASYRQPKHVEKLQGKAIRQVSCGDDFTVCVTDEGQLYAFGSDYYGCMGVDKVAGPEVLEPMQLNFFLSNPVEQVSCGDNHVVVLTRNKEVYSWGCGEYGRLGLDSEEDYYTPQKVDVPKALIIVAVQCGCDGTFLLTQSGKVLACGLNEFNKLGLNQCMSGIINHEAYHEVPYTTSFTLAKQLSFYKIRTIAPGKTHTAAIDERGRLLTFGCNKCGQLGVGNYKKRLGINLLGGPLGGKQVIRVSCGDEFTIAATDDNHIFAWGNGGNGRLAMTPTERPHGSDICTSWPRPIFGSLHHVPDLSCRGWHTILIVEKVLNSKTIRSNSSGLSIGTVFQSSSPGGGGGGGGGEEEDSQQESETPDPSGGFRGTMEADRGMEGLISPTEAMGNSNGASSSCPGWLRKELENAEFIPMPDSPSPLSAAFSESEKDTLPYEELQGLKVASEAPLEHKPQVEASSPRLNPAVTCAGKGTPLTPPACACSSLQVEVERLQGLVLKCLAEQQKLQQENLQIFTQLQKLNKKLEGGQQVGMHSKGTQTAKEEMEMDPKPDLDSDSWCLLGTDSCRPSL
# [11] = target: T4, Serine/threonine-protein kinase Nek9 (Homo sapiens); conditions: at 1 µM
# [12] = target: Serine/threonine-protein kinase PLK1 (Homo sapiens) (UniProt P53350); conditions: at 0.1 µM
# Sequence of Serine/threonine-protein kinase PLK1 (Homo sapiens) (P53350 whole entry): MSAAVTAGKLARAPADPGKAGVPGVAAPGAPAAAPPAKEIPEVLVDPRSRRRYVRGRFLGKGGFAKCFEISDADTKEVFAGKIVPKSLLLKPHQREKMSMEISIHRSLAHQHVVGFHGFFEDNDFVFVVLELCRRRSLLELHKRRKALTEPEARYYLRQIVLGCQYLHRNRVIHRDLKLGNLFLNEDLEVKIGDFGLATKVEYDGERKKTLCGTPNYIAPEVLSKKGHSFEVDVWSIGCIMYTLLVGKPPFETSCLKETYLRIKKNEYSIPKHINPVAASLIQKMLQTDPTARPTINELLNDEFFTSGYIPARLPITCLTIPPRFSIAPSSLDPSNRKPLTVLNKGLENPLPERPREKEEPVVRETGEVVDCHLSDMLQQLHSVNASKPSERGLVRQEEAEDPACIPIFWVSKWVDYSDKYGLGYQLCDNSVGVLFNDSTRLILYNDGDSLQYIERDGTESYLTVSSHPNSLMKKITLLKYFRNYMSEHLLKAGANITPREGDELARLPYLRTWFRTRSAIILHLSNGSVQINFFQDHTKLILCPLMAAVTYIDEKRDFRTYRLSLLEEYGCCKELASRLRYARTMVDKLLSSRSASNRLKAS
# [13] = target: Serine/threonine-protein kinase PLK1 (Homo sapiens) (UniProt P53350); conditions: at 1 µM
# [14] = target: T5, Dual specificity protein kinase TTK (Homo sapiens) (UniProt P33981); conditions: at 0.1 µM
# T5 sequence (whole entry): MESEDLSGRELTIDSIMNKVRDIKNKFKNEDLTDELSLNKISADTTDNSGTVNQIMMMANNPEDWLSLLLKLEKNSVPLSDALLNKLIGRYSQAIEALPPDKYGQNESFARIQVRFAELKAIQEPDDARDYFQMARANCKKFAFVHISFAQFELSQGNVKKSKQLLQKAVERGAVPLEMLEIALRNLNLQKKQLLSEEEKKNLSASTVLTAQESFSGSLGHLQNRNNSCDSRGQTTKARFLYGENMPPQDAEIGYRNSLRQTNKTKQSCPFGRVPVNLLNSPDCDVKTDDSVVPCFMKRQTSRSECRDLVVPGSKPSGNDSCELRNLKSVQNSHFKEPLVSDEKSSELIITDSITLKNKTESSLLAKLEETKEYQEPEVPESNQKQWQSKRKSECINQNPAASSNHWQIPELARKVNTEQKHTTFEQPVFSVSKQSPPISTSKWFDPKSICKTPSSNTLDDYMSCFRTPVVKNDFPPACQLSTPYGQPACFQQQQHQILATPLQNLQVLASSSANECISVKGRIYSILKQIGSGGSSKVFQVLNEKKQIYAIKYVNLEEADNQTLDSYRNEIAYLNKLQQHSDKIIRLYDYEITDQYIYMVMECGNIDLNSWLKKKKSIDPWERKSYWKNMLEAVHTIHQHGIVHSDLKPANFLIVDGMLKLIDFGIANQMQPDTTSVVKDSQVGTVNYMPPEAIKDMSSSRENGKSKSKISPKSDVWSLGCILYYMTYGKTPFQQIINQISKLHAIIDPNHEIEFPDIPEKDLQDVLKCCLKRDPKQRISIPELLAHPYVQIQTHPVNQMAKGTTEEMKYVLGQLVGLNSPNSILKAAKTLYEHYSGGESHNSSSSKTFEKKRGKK
# [15] = system: T6, Receptor-type tyrosine-protein kinase FLT3 (Homo sapiens), P36888 [D835Y]; conditions: at 1 µM
# T6 sequence (whole entry): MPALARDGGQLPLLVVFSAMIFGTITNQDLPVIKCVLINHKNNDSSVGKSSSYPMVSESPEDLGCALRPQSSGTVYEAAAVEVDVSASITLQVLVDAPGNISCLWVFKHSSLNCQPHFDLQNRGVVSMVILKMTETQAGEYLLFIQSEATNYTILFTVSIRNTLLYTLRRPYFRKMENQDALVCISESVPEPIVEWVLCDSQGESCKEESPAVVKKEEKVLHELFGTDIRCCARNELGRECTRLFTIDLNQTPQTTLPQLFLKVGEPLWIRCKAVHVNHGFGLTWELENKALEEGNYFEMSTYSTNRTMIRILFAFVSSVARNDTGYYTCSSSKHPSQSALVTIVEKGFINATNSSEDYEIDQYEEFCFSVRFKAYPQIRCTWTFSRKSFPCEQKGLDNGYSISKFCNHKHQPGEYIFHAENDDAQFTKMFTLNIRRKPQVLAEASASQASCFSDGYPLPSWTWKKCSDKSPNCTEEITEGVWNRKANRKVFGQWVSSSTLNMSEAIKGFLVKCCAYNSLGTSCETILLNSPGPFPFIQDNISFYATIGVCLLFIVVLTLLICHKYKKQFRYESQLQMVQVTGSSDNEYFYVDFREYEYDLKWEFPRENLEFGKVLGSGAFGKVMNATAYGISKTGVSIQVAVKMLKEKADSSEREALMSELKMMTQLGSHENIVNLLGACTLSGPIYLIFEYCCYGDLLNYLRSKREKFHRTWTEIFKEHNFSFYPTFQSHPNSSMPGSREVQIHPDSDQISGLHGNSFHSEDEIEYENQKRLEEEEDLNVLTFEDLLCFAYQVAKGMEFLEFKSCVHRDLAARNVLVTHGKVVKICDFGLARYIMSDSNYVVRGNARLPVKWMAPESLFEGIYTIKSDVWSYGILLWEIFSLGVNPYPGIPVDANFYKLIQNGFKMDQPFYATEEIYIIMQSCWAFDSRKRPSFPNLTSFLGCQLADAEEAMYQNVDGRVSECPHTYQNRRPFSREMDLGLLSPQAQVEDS
# [16] = target: Vascular endothelial growth factor receptor 3 (Homo sapiens) (UniProt P35916); conditions: at 0.1 µM
# Sequence of Vascular endothelial growth factor receptor 3 (Homo sapiens) (P35916 whole entry): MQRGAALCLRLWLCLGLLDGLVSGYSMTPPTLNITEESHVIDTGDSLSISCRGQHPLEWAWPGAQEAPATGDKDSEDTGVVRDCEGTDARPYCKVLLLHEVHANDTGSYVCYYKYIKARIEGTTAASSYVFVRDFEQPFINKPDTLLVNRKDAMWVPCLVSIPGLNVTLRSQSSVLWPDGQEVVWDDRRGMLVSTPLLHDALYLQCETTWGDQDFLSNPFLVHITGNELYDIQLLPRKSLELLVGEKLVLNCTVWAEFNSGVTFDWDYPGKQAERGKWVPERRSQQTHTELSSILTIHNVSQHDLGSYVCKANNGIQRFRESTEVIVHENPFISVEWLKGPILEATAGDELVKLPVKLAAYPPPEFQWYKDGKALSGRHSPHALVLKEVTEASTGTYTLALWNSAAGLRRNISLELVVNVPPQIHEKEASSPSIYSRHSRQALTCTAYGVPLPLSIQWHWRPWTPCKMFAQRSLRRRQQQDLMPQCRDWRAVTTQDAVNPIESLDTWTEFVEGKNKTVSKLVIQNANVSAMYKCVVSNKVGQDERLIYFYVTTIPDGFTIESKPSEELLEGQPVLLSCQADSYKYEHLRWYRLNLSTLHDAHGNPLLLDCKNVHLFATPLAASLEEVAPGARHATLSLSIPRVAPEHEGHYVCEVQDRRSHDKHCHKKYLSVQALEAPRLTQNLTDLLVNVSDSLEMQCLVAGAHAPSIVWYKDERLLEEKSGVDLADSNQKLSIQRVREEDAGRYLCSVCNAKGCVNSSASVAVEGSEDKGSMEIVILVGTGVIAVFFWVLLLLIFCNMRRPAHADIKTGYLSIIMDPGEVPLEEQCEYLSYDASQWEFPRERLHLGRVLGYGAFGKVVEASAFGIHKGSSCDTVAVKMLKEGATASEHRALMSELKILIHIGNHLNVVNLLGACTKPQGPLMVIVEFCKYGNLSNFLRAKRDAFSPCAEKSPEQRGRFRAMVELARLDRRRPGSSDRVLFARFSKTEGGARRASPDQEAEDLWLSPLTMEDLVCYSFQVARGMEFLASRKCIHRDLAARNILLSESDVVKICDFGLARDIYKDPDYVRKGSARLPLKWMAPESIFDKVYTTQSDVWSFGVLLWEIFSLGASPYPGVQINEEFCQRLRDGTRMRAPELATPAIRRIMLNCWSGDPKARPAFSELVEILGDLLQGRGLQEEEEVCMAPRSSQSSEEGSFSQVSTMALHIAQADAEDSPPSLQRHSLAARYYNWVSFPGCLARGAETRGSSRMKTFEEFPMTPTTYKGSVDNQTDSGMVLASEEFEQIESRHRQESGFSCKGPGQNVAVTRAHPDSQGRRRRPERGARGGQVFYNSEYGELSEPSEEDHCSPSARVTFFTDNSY
# [17] = target: Vascular endothelial growth factor receptor 3 (Homo sapiens) (UniProt P35916); conditions: at 1 µM
# [18] = target: Macrophage colony-stimulating factor 1 receptor (Homo sapiens) (UniProt P07333); conditions: at 0.1 µM
# Sequence of Macrophage colony-stimulating factor 1 receptor (Homo sapiens) (P07333 whole entry): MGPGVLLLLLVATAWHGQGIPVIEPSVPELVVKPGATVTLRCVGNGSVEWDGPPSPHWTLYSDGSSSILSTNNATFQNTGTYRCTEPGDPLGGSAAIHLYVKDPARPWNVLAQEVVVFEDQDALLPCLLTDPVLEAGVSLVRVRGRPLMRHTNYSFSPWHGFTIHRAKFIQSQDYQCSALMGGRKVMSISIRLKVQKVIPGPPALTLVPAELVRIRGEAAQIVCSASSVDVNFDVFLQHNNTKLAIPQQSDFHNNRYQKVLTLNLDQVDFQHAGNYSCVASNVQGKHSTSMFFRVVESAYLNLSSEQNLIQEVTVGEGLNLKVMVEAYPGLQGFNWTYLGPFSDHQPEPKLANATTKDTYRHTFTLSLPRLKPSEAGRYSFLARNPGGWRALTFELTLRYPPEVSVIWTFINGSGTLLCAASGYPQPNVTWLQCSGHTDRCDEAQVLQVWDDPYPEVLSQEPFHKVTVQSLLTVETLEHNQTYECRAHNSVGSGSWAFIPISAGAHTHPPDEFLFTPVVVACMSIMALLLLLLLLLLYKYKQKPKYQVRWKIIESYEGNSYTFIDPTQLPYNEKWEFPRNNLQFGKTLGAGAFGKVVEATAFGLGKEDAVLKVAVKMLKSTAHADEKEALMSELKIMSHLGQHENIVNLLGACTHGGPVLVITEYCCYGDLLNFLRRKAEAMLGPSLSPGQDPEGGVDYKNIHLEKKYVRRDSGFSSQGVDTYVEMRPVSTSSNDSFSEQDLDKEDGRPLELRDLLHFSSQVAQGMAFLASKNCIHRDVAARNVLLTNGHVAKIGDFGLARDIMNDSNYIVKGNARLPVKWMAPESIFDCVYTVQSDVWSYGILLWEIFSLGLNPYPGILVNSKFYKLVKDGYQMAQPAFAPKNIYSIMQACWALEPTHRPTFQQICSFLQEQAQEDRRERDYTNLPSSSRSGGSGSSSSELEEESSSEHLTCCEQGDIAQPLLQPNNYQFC
# [19] = target: Macrophage colony-stimulating factor 1 receptor (Homo sapiens) (UniProt P07333); conditions: at 1 µM
# [20] = target: Tyrosine-protein kinase Fyn (Homo sapiens) (UniProt P06241); conditions: at 0.1 µM
# Sequence of Tyrosine-protein kinase Fyn (Homo sapiens) (P06241 2-537 limits assumed): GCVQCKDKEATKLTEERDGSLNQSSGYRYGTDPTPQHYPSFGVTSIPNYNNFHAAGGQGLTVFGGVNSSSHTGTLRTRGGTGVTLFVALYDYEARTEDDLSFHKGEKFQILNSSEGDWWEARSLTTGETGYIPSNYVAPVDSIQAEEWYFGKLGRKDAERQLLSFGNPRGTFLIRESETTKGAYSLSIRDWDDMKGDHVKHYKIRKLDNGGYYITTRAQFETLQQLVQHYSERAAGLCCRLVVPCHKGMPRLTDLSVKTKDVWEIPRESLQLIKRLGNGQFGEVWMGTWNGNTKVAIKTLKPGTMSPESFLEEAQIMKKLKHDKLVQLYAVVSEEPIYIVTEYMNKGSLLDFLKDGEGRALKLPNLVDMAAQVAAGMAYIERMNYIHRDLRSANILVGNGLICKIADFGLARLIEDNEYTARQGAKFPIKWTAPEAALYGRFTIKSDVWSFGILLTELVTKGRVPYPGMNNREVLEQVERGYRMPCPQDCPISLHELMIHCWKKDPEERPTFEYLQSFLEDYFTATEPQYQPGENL
compound,measurement,setting,value
CCn1c(-c2nonc2N)nc2cncc(C(=O)NCCNC)c21,inhibition,[1],17.6%
same,inhibition,[2],2.71%
same,inhibition,[3],5.36%
same,inhibition,[4],6.66%
same,inhibition,[5],6.84%
same,inhibition,[6],-0.45%
same,inhibition,[7],0.9%
same,inhibition,[8],3.5%
same,inhibition,[9],4.72%
same,inhibition,[10],7.8%
same,inhibition,[11],11.9%
same,inhibition,[12],6.23%
same,inhibition,[13],5.87%
same,inhibition,[14],9.43%
same,inhibition,[15],3.12%
same,inhibition,[16],1.03%
same,inhibition,[17],3.05%
same,inhibition,[18],-0.11%
same,inhibition,[19],3.41%
same,inhibition,[20],2.35%
